In PubChem BioAssay AID504834 (National Center for Advancing Translational Sciences (NCATS), 2011):
In all, about 320,000 compounds went through this assay and about 22,000 (6.9%) were called active. Not shown: some 27% with an inconclusive outcome. This is one part of a sample in which actives are shown more often than they occur. Values without a mark were called inactive. Calls follow the shape of the dose curve; as a rule, active = well fitted inhibition curve with a large enough effect; inconclusive = small, poorly fitted or top-dose-only effect, or another doubt; inactive = no such curve, though single readings can be large or run the other way.

assay: Primary qHTS for delayed death inhibitors of the malarial parasite plastid, 96 hour incubation; details: P. falciparum luciferase reporter growth; series mostly up to 28.7 µM; activity change, negative = inhibition: at the top concentration
Procedure, shortened: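 Readout is luminescence from an integrated firefly luciferase in P. falciparum. Red cells, 2% hematocrit and 0.05% parasitemia final, were cultured with compound through two parasite generations (96 hours) at 37 C, 5% CO2.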
% is scaled to controls: 0 for no effect and ±100 for the full control effect; potency is read from the fitted curve at half-maximal effect.

Row | SMILES | Potency | activity change, negative = inhibition [%]
1 | c1ccc(-c2cc(-c3nnc4sc(-c5ccccn5)nn34)[nH]n2)cc1 | – | -6.88
2 | COc1ccc(-c2nn(-c3ccccc3)cc2C(=O)Nc2nccs2)cc1OC | – | -1.92
3 | CC(C)Cn1c(CN(Cc2ccccc2)Cc2ccccc2)nc2c1c(=O)n(C)c(=O)n2C | – | -10.2
4 | O=C(NCc1ccccc1)C1=C[C@H](C2CC2)C[C@H](OCc2ccc(CO)cc2)O1 | – | -19.2
5 | COc1ccccc1CN(C)C(=O)C1(c2ccc(Cl)cc2)CC1 | 9.28 µM (active) | –
6 | COc1ccccc1OCCNC(=O)C(CCSC)NC(=O)COc1ccccc1 (centres undefined) | – | -0.324
7 | O=c1c2ccccc2nnn1CSc1nnnn1-c1ccccc1 | – | 46
8 | CCOC(=O)C1(Cc2ccc(O)cc2)NC(c2ccccc2F)C2C(=O)N(C)C(=O)C21 (centres undefined) | – | 122
9 | C=CCOc1ccc(/C=C/C(=O)OC(C)C(=O)Nc2ccc(NC(C)=O)cc2)cc1 (centres undefined) | – | 32.7
10 | O=c1ccc2cc(S(=O)(=O)Nc3ccccc3F)ccc2o1 | – | -5.54
11 | CCCCn1c(N)c(N(CCOC)C(=O)CSCC(=O)Nc2cccc(C)c2)c(=O)[nH]c1=O | – | 48.9
12 | Cc1cccc(N2CCN(S(=O)(=O)c3ccc(-c4cc(C)no4)s3)CC2C)c1 (centres undefined) | – | 7.47
13 | COc1cccc(-c2noc(C3CCCN(C(=O)c4ccc(F)cc4)C3)n2)c1 (centres undefined) | – | 84
14 | CSc1c(SCc2ccccc2)cnn(Cc2ccccc2)c1=O | 9.28 µM (active) | –
15 | O=C(CCc1ccc(S(=O)(=O)N2CCOCC2)cc1)NN=C1CCCCCCC1 | – | 7.59
16 | CCOc1ccc(CN2CCNC(=O)C2CC(=O)NCCCC2CCCC2)cc1 (centres undefined) | 13.1 µM (active) | –
17 | CCOc1cc(N2CCOCC2)c(OCC)cc1NC(=O)COC(=O)[C@H](Cc1c[nH]c2ccccc12)NC(C)=O | – | 7.96
18 | CC1CCN(C(=O)COC(=O)CCC(=O)c2cccs2)CC1 | – | 0.599
19 | Clc1ccc2c(c1)C1=C(C(c3ccncc3)O2)C(c2ccc(Br)cc2)n2ncnc2N1 (centres undefined) | 3.29 µM (active) | –
20 | CC1(c2ccc3ccccc3c2)NC(=O)NC1=O (centres undefined) | – | 15.2
21 | O=C(Nc1cccc(-c2cscn2)c1)C1CCN(Cc2ccsc2)CC1 | – | -16.1
22 | COc1ccc(C(=O)N2CCN(c3ccc(C(C)=O)cc3F)CC2)cc1S(=O)(=O)NC1CC1 | – | 35.2

Row | SMILES | Potency | activity change, negative = inhibition [%]
23 | Cc1ccc(C)c(N2CCN(C(=O)Cn3ncn4cccc4c3=O)CC2)c1 | – | 20.2
24 | Cc1ccc(NC(=O)Cc2nc(COC(=O)C(C)NS(=O)(=O)c3ccc(C)cc3)cs2)cc1 (centres undefined) | – | 21.2
25 | CC(Oc1ccc(Br)cc1)C(=O)NC1CCCCCC1 (centres undefined) | – | 52.7
26 | O=C(NCC1CCCO1)c1cc2c([nH]c3ccccc32)c(-c2ccc(F)cc2)n1 (centres undefined) | 9.28 µM (active) | –
27 | O=C1/C(=C/c2cccs2)SC(=S)N1C1CCS(=O)(=O)C1 (centres undefined) | – | -41.9
28 | COc1cc(C(=O)OCC(=O)NC(C)CCc2ccccc2)cc(OC)c1OC (centres undefined) | – | -12.3
29 | O=C1/C(=C/c2ccc3c(c2)OCO3)Oc2cc(OCC(=O)N3CC(O)C[C@H]3C(=O)O)ccc21 (some centres undefined) | – | 13.5
30 | O=C1CC(c2cccc(Br)c2)C2=C(CCCC2=O)N1 (centres undefined) | – | 83.8
31 | CC(C)=C1SC(N2CCN(c3ccc(C)c(Cl)c3)CC2)=NC1=O | – | 0.284
32 | COc1cccc(C(=O)OCC(=O)c2[nH]c(C)c(C(C)=O)c2C)c1 | – | 13.9
33 | Cc1ccc(C(=O)NCCNC(=O)c2cnccn2)cc1 | – | 0.273
34 | COC(=O)CSc1ncnc2c1cnn2-c1ccc(C)cc1C | – | 87.9
35 | COc1ccc([N+](=O)[O-])cc1N(CC(O)CN(CC(C)C)CC(C)C)S(=O)(=O)c1ccc(C)cc1 (centres undefined) | – | -6.94
36 | O=C(CCc1ccccc1Cl)Nc1ccc(S(=O)(=O)Nc2nccs2)cc1 | – | 0.156
37 | COc1ccc(N2CCN(C(=O)CNC(=O)c3ccc(C(C)(C)C)cc3)CC2)cc1 | 4.65 µM (active) | –
38 | c1ccc(C2=Nc3cccc4cccc(c34)N2)cc1 | 11.7 µM (active) | –
39 | CC(=O)c1ccccc1OCc1ccc(C(=O)c2ccccc2)cc1 | – | -97.2
40 | CCN(C(=O)CSc1nnc(-c2ccc(OC(F)F)cc2)n1N)C1CCS(=O)(=O)C1 (centres undefined) | – | 7.28
41 | O=C(Nc1ccccc1)c1ccc(NC(=O)c2cccs2)cc1 | – | -8.55
42 | CCOC(=O)C1CCc2nc3ccccc3c(=O)n21 (centres undefined) | – | 18.4
43 | CCc1noc(C)c1C(=O)Nc1nc(-c2ccccc2)cs1 | – | 50.8
44 | Cc1cc(C)nc(SCc2ccccc2C#N)n1 | – | 103

Row | SMILES | Potency | activity change, negative = inhibition [%]
45 | Oc1ccc2ccccc2c1N=Nc1nccs1 | 9.28 µM (active) | –
46 | COc1cccc(C(=O)OCc2cc(=O)oc3c(C)c(C)ccc23)c1OC | – | 33.8
47 | C=CCNc1nc(N)c([N+](=O)[O-])c(NC2CCCCC2)n1 | 10.4 µM (active) | –
48 | CC(CN1CCOCC1)c1ccccc1 (centres undefined) | – | 25.6
49 | Cn1cnc2c1c(=O)n(Cc1c(Cl)cccc1Cl)c(=O)n2C | – | -6.67
50 | COc1ccc(C/C(C)=N/NC(=O)c2ccncc2)cc1 | – | 13.4
51 | O=C(N/N=C/c1ccccn1)c1cccc(NC(=O)c2ccc(Cl)cc2)c1 | – | 34.1
52 | O=C(Nc1ccc2oc(-c3ccc4ccccc4c3)nc2c1)c1cccs1 | 4.65 µM (active) | –
53 | N#Cc1cccc(CN2CCC(=O)N([C@H](CO)c3ccccc3)CC2)c1 | – | -14.1
54 | CN(C)/N=C/c1cn(-c2ccccc2)nc1-c1cccnc1 | – | -21.6
55 | Cc1ccccc1C(=O)NCC(c1ccco1)N1CCc2ccccc21 (centres undefined) | – | -10.7
56 | CC(=O)Nc1ccc(NC(=O)C(NS(=O)(=O)c2ccc3c(c2)OCCO3)C(C)C)cc1 (centres undefined) | – | 2.53
57 | COc1ccc(CNC(=O)c2cc(=O)c3c(C)cc(C)cc3o2)cc1 | – | 9.78
58 | COc1ccccc1CNC(=O)COn1nnc2ccc(S(=O)(=O)N3CCOCC3)cc21 | – | -2.01
59 | O=c1c(-c2ccccc2)coc2c(CN3CCOCC3)c(O)ccc12 | – | 17.4
60 | CCCNC(=O)c1ccc(N2CCC3(CC2)CC(c2cccc(Br)c2)=NO3)c(NC(=O)c2ccco2)c1 | 0.37 µM (active) | –
61 | Cc1csc(=O)n1CCC(=O)OCC(=O)NNC(=O)c1ccc(Br)cc1 | – | -26.8
62 | CCOC(=O)c1cccc(NC(=O)C2CCN(c3ncnc4c3nc3n4CCCCC3)CC2)c1 | 10.4 µM (active) | –
63 | O=C(O)C1CCCN1S(=O)(=O)c1ccc(Br)cc1 (centres undefined) | – | 14
64 | Cc1ccc(OCCNC(=O)CN2C(=O)NC3(CCCC3)C2=O)cc1 | – | 5.65
